Out of some 360,000 compounds screened, about 8,200 (2.3%) were called active. The entries come from a sample that favours actives as a whole. Unmarked numbers belong to inactive results. Cut-off read from the data, not from the text of the source: active = inhibition above about 27%; inactive = the rest.

Chain of Fructose-bisphosphate aldolase (Mycobacterium tuberculosis (strain ATCC 25618 / H37Rv)) (P9WQA3 whole entry, looked up): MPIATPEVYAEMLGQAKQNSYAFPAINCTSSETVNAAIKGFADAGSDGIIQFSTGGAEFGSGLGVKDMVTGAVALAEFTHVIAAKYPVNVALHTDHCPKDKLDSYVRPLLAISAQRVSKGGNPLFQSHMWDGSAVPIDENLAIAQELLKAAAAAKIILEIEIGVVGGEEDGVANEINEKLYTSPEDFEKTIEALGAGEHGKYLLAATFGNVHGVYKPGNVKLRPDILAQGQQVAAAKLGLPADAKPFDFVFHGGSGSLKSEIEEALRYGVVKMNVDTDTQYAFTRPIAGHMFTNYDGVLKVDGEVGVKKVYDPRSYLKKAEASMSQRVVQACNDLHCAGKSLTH

This test addresses Fructose-bisphosphate aldolase (Mycobacterium tuberculosis (strain ATCC 25618 / H37Rv)) (UniProt P9WQA3). Description: M. tuberculosis aldolase activity blockers – biochemical, fluorescence, strain H37Rv, primary screen (AID 588726).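 Note: 0% = vehicle and 100% = reference inhibitor.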 Conditions: purified M. tuberculosis FBA, fluorescence read-out, at 1 µM, hits give high values.
In the case of `Cc1ccc(NC(=O)CSc2nnc(CNC(=O)c3ccccc3F)o2)cc1`, the inhibition is 0.75%.

Consider `Cc1cc(C)c2[nH]c(=O)c(CN(Cc3ccccc3)C(=S)NCCCN(C)C)cc2c1`, for which the inhibition is 5.66%.

Regarding `CCOc1ccc(NC(=O)COc2ccc(C(=O)NC3CCCc4ccccc43)cc2OC)cc1` (stereo not given), the inhibition is 3.93%.

For `COc1ccc(-c2oc3ncnc(NCCCO)c3c2-c2ccc(OC)cc2)cc1`, the inhibition is 58.3% (active).

Turning to `Cc1cccc(C2c3c(n(C)c(=O)n(C)c3=O)N=C3c4ccccc4C(=O)C32)c1` (stereo not given), the inhibition was -1.16%.

Turning to `O=C(NNc1c2ccccc2nc2ccccc12)c1cc2ccccc2cc1O`, the inhibition was -10.4%.

For `COc1ccc(-n2cc(CN(C)Cc3n[nH]c(=O)[nH]3)c(-c3cccc(F)c3)n2)cc1`, the inhibition was 33.1% (active).

For the compound `COc1cc(Br)cc(/C=N/c2ncn[nH]2)c1O`, the inhibition was -0.39%.

As to `O=C(NN1C(=O)C2C3C=CC(C3)C2C1=O)c1ccco1` (stereo not given), the inhibition was 8.04%.

For `Cc1ccc(N2C(=O)CC(N3CCSCC3)C2=O)c(C)c1` (stereo not given), the inhibition was 3.11%.

Turning to `CC1(C(=O)NCc2ccco2)Cc2c(-c3ccc4c(c3)OCO4)ccnc2O1` (stereo not given), the inhibition was 46.9% (active).

Take `CS(=O)(=O)N(CC(=O)N1CCCC1)Cc1ccccc1`: the inhibition was 1.15%.

With `O=C(CCS(=O)(=O)c1ccccc1Cl)Nc1ccc(S(=O)(=O)Nc2ncccn2)cc1`, the inhibition is -1.51%.

As to `CCCCN(C)CCC(=O)Nc1ccc(Cl)cc1`, the inhibition is 0.51%.

Take `O=C(C1CCCO1)N1CCC(c2nc3ccccc3[nH]2)CC1` (stereo not given): the inhibition is -0.87%.

Consider `COC(=O)CSc1nc(C)c2ccc(OC)cc2n1`, for which the inhibition is 30.8% (active).

Take `CN(C)c1ccc(C2Nc3ccccc3C(=O)N2NS(=O)(=O)c2ccccc2)cc1` (stereo not given): the inhibition was -0.05%.

As for `CCOC(=O)CNC(=O)CN1C(=O)CCSc2ccccc21`, the inhibition was 0.13%.

With `O=C(NCCCN1CCOCC1)c1ccccc1NS(=O)(=O)c1ccc(Br)cc1`, the inhibition was 0.43%.

Regarding `Cc1sc2nc(SCCO)n(-c3ccccc3)c(=O)c2c1C`, the inhibition was 1.67%.

In the case of `O=C(Nc1ccccc1)c1ccccc1NC(=O)C(F)(F)F`, the inhibition is -0.1%.

In the case of `CC(C)c1nc(N2CCOCC2)c(C#N)c2c1COC(C)(C)C2`, the inhibition was 48.2% (active).

Consider `CC(C)Cn1cc(-c2cncc3nccn23)cn1`, for which the inhibition is 142% (active).

Take `COCc1cc(=O)n2[nH]c(C)c(-c3ccccc3)c2n1`: the inhibition was 102% (active).

For the compound `CCOCCCNC(=O)C(NC(=O)CNC(=O)c1ccccc1)c1ccc(OC)cc1` (stereo not given), the inhibition is -0.07%.

`Nc1cccc(-c2cc(-c3ccccc3)nc(-c3cccc(N)c3)n2)c1`: the inhibition was 16.1%.

In the case of `Cc1ccc(C)c(Cn2cnc3c(oc4ccccc43)c2=O)c1`, the inhibition is -1.54%.

In the case of `CC1(C)Cc2cccc(OCC(=O)N3CCN(c4ccc([N+](=O)[O-])cc4)CC3)c2O1`, the inhibition was -5.39%.

In the case of `CCCCC(NS(=O)(=O)c1ccc(C)cc1)C(=O)Oc1ccc2c3c(c(=O)oc2c1)CCC3` (stereo not given), the inhibition is 61.7% (active).

For `COc1cccc(-c2sc3ccc(OC)cc3c2-c2ccc(OCCN3CCCCC3)cc2)c1`, the inhibition was 0.81%.

In the case of `COC(=O)Cc1c(C)c2ccc(OCC(=O)NCc3ccc4c(c3)OCO4)cc2oc1=O`, the inhibition was 12%.

`Cc1ccc(OCC(=O)Nc2ccc3oc(=O)ccc3c2)cc1C`: the inhibition was 1.09%.

`CCOc1ccccc1C(=O)NC1CC2CCCC(C1)N2Cc1ccccc1` (stereo not given): the inhibition was -3.49%.

Consider `COc1ccc2c(CC(=O)OCC(=O)NC(N)=O)coc2c1`, for which the inhibition is 2.04%.

Consider `CCOC(=O)N1CCN(C(=O)c2n[nH]c(=O)c3ccccc23)CC1`, for which the inhibition is -0.89%.

On to `CCOC(=O)c1c(C)oc2cc(Br)c(OCC(N)=O)cc12`, for which the inhibition was 5.33%.

Consider `O=C(CNS(=O)(=O)c1ccc2ccccc2c1)Nc1ccc(F)c(F)c1F`, for which the inhibition is 1.83%.

As for `CC(=O)Nc1ccc(Nc2ncnc3c2nnn3Cc2ccccc2Cl)cc1`, the inhibition is 2.68%.

Take `O=C(Nc1cccnc1)c1noc2c1CCCCC2`: the inhibition was 1.31%.

For the compound `Cc1cccc(NC(=O)COc2ccc(Br)cc2C)n1`, the inhibition was 2.29%.

With `CC(=O)N1C(=O)C2(Nc3ccccc3N2)c2ccccc21`, the inhibition was 6.98%.

For the compound `O=C(Nc1nnc(C2CC2)s1)c1ccccn1`, the inhibition was 2.11%.

In the case of `Cc1cc(NC(=O)CN2C(=O)NC(CCc3ccccc3)C2=O)no1` (stereo not given), the inhibition was 0.86%.

Consider `COc1ccc2c(c1)CCc1cn3ncc(C#N)c3nc1-2`, for which the inhibition was 522% [above what the read-out allows, likely interference] (active).

Consider `CC1(C)CC(=O)c2c(n(S(=O)(=O)c3ccccc3)c3ccc(NS(=O)(=O)c4ccccc4)cc23)C1`, for which the inhibition was -1.63%.

`COc1ccc(-c2cc3nc(NCCOc4ccccc4)ccn3n2)cc1`: the inhibition was 9.7%.

Turning to `O=C(NCc1ccco1)c1cccc(-c2ccc3nncn3c2)c1`, the inhibition was -0.68%.

Turning to `COc1ccc(NC(=O)c2sccc2SCC#N)cc1`, the inhibition was 0.88%.

Turning to `CN1CCN(c2ccc([N+](=O)[O-])c(Sc3nc4ccccc4[nH]3)c2)CC1`, the inhibition is -3.38%.

Consider `CCCCC1N2CC3([N+](=O)[O-])CN1CC([N+](=O)[O-])(C2)C3(C)C` (stereo not given), for which the inhibition is 2.82%.

With `NS(=O)(=O)c1cc(C(=O)OCC(=O)NNC(=O)c2ccccc2)ccc1Cl`, the inhibition is -1.72%.

For `CN(C)S(=O)(=O)c1ccc(NC(=O)N2CCOCC2)cc1`, the inhibition was 3.98%.

With `CCOC(=O)C1CN(S(=O)(=O)c2ccc(OC)cc2)c2cc(Cl)ccc2O1` (stereo not given), the inhibition is 2.59%.

On to `C=CC[C@@H](CC(=O)N[C@@H](CO)Cc1ccccc1)C(=O)N[C@H](COC(=O)[C@H](CC=C)CC(=O)OC(C)(C)C)Cc1ccccc1`, for which the inhibition is 3.8%.

With `COCc1cc(=O)oc2cc(NS(=O)(=O)c3ccc(C)cc3)ccc12`, the inhibition is 62.4% (active).

Broadly, the inhibition is the relative decrease from the control value, in per cent.

The values above are taken from PubChem BioAssay AID588726 (The Scripps Research Institute Molecular Screening Center, 2011).
